Measured values as given in PubChem BioAssay AID463195 (Sanford-Burnham Center for Chemical Genomics, 2010).
The campaign covered roughly 330,000 compounds. About 4,600 (1.4%) were called active.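 The calls were made as follows: active = inhibition of 40% or more at the single tested concentration; inactive = the rest.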 The list comes from a sample in which actives are over-represented; it also holds similar structures and randomly drawn compounds.

Assay: wild-type TIM10 yeast growth inhibition – luminescence, uHTS, counter-screen for tim10-1 yeast inhibitor project, primary screen (AID 463195);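 also: wild-type TIM10 isogenic control strain grown at permissive 25 °C; 0% = DMSO yeast wells and 100% = minimal medium wells without yeast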
Conditions: S. cerevisiae TIM10 strain growth, BacTiter-Glo luminescence, 24 h; at 10 µM; hits give high values

**Q.** With `COc1ccc(NC(=O)ON=C2c3ccccc3-c3ccccc32)cc1` as the compound, how does the inhibition read?
**A.** Its inhibition is 8.51% (inactive).

**Q.** For `Cc1ccc2occ(/C=N/NC(=O)c3ccccc3C)c(=O)c2c1`, which inhibition is on record?
**A.** Its inhibition is 20.6% (inactive).

**Q.** For `O=C(CCN1CCN(c2ccccc2)CC1)NNC(=S)Nc1ccccc1`, which inhibition is on record?
**A.** The inhibition was 1.6% (inactive).

**Q.** For `COc1cc(/C=N/NC(=O)c2ccccc2)ccc1OS(=O)(=O)c1ccccc1`, which inhibition is on record?
**A.** The inhibition was 43.1% (active).

**Q.** With `Cc1cccc(C)c1NC(=O)Nc1ccccc1-n1ccnc1` as the compound, how does the inhibition read?
**A.** Its inhibition is 3.36% (inactive).

**Q.** With `CCOC(=O)c1cc(C(=O)Nc2ccc(S(=O)(=O)Nc3ccc(OC)cc3)cc2)nn1C` as the compound, how does the inhibition read?
**A.** Its inhibition is 8.95% (inactive).

**Q.** Which inhibition does the source give for `CCc1ccc(NC(=O)NC(C)c2ccc3c(c2)OCO3)cc1` (centres undefined) here?
**A.** Its inhibition is 6.53% (inactive).

**Q.** With `Cc1cccc(N(CC(O)CN(C)C)S(=O)(=O)c2ccccc2)c1` (centres undefined) as the compound, how does the inhibition read?
**A.** Its inhibition is 0.713% (inactive).

**Q.** For `CC(C)NS(=O)(=O)c1ccc(CCC(=O)N2CCOCC2)cc1`, which inhibition is on record?
**A.** The inhibition was -1.05% (inactive).

**Q.** With `COc1ccc(/C(N)=N/OC(=O)Oc2ccccc2)cc1` as the compound, how does the inhibition read?
**A.** The inhibition was 2.38% (inactive).

**Q.** For `CC(C)c1ccc(NC(=S)NC2CC3C=CC2C3)cc1` (centres undefined), which inhibition is on record?
**A.** Its inhibition is 41.7% (active).

**Q.** With `Cc1cc(N2CCCC2)ccc1NC(=O)COc1ccc(Cl)cc1` as the compound, how does the inhibition read?
**A.** Its inhibition is 4.1% (inactive).

**Q.** Which inhibition does the source give for `CC(=O)N/C(=C\c1ccc(F)cc1)C(=O)NC(Cc1ccccc1)C(=O)O` (centres undefined) here?
**A.** Its inhibition is -0.026% (inactive).

**Q.** Which inhibition does the source give for `O=C1NC(=O)C2C1C(c1ccc([N+](=O)[O-])cc1)=NN2Cc1ccccc1` (centres undefined) here?
**A.** The inhibition was 46.2% (active).

**Q.** Which inhibition does the source give for `CSC(=S)N/N=C/c1c[nH]c2ccccc12` here?
**A.** The inhibition was 43.5% (active).

**Q.** Which inhibition does the source give for `C=CCn1c2ccccc2c2nnc(SCc3[nH]c(=O)[nH]c3C(=O)CCCCC(=O)OCC)nc21` here?
**A.** Its inhibition is 2.76% (inactive).

**Q.** With `C/C(=N\NC(=O)C1(C)CC1(Br)Br)c1ccc(C)cc1C` (centres undefined) as the compound, how does the inhibition read?
**A.** Its inhibition is 10% (inactive).

**Q.** For `O=[N+]([O-])c1ccc(C=Nc2ccc(Cl)cc2Cl)s1`, which inhibition is on record?
**A.** Its inhibition is 71.2% (active).

**Q.** Which inhibition does the source give for `CC1=C(C(N)=O)C(c2ccc3c(c2)OCO3)n2nc(-c3cccc(C)c3)nc2N1` (centres undefined) here?
**A.** The inhibition was 2.9% (inactive).

**Q.** Which inhibition does the source give for `CC(C)(C)c1nnc(NC(=O)C2c3ccccc3Oc3ccccc32)s1` here?
**A.** Its inhibition is 29.5% (inactive).

**Q.** For `COc1ccc(-c2n[nH]c(C)c2-c2ccccc2OC)c(O)c1`, which inhibition is on record?
**A.** Its inhibition is 25.2% (inactive).

**Q.** For `Cc1ccc(NC(=O)Nc2nnc(-c3ccncc3)s2)cc1`, which inhibition is on record?
**A.** The inhibition was 5.77% (inactive).

**Q.** For `O=C(OCC(=O)N1CCN(c2ccccc2)CC1)c1ccc([N+](=O)[O-])s1`, which inhibition is on record?
**A.** The inhibition was -16.2% (inactive).

**Q.** With `CC(C)(C)c1ccc(CN2C(=O)c3ccccc3S2(=O)=O)cc1` as the compound, how does the inhibition read?
**A.** The inhibition was 11% (inactive).

**Q.** With `COc1ccc(NC(=O)C/C(C)=N/NC(=O)c2cnccn2)cc1Cl` as the compound, how does the inhibition read?
**A.** Its inhibition is 3.17% (inactive).

**Q.** For `CN1C(=O)c2ccc(C(=O)Nc3ccc(Br)cn3)cc2C1=O`, which inhibition is on record?
**A.** Its inhibition is 3.52% (inactive).

**Q.** For `Oc1ccc2ccc3cccc[n+]3c2c1`, which inhibition is on record?
**A.** The inhibition was -22.6% (inactive).

**Q.** Which inhibition does the source give for `CCC(C)(C)NC(=O)CN(C(=O)CCC(=O)Nc1cc(C)ccn1)c1ccc2c(c1)OCCO2` here?
**A.** Its inhibition is 17.4% (inactive).

**Q.** For `N#CCC(=O)N/N=C/c1cn(Cc2ccc3ccccc3c2)c2ccccc12`, which inhibition is on record?
**A.** Its inhibition is -20.2% (inactive).

**Q.** For `Cc1ccc(NC(=O)C2CCCN2C(=O)OCc2ccccc2)cc1C` (centres undefined), which inhibition is on record?
**A.** The inhibition was -1.12% (inactive).

**Q.** With `Cc1cc(C(=O)CC#N)c(C)n1CC(F)(F)F` as the compound, how does the inhibition read?
**A.** Its inhibition is -1.63% (inactive).

**Q.** For `Cc1ccc(Nc2nc(C)cc(C)c2C(N)=O)cc1`, which inhibition is on record?
**A.** Its inhibition is 6.89% (inactive).

**Q.** Which inhibition does the source give for `COC(=O)[C@]1(C)N[C@H](CN(C)C(=O)c2ccc(C(C)(C)C)cc2)[C@@H]2C(=O)N(C)C(=O)[C@@H]21` here?
**A.** The inhibition was 3.29% (inactive).

**Q.** With `O=C1N(c2ccccc2)C(=Nc2ccccc2)SC12CC2` as the compound, how does the inhibition read?
**A.** Its inhibition is 13.6% (inactive).

**Q.** Which inhibition does the source give for `COC(=O)Cc1ccc(NC(=S)NCc2ccc(Cl)cc2)cc1` here?
**A.** Its inhibition is 28% (inactive).

**Q.** With `O=C(COC(=O)c1cc([N+](=O)[O-])ccc1NCc1ccccc1)NC1CCCCC1` as the compound, how does the inhibition read?
**A.** Its inhibition is -9.16% (inactive).

**Q.** For `CCCc1[nH]nc2c1C(c1ccc(OC)c(Cn3nc(C)c(Br)c3C)c1)C(C#N)=C(N)O2` (centres undefined), which inhibition is on record?
**A.** The inhibition was 3.67% (inactive).

**Q.** For `CN(c1ccc(O)cc1)c1nc(-c2cccnc2)cs1`, which inhibition is on record?
**A.** Its inhibition is -2.92% (inactive).

**Q.** With `FC(F)(F)c1cnc(Oc2ccccc2-c2nnc(-c3ccc(Cl)cc3)o2)c(Cl)c1` as the compound, how does the inhibition read?
**A.** Its inhibition is 92.4% (active).

**Q.** Which inhibition does the source give for `CCN(CC)S(=O)(=O)N1CCC(C(=O)NC(C)CCc2ccccc2)CC1` (centres undefined) here?
**A.** The inhibition was -3.42% (inactive).

**Q.** Which inhibition does the source give for `Cc1[nH]c2ccccc2c1C(=O)CSCC(=O)O` here?
**A.** The inhibition was 13.1% (inactive).

**Q.** With `O=[N+]([O-])c1ccccc1/C=N/n1c(COc2ccccc2)n[nH]c1=S` as the compound, how does the inhibition read?
**A.** Its inhibition is 17.8% (inactive).

**Q.** With `Cc1nc2cc(C(F)(F)F)ccc2n1CCNc1nc(-c2cc(Cl)c(N)c(Cl)c2)cs1` as the compound, how does the inhibition read?
**A.** Its inhibition is 3.25% (inactive).

**Q.** With `O=C1c2ccccc2C(=O)c2c1cccc2N1CCN(C/C=C/c2ccccc2)CC1` as the compound, how does the inhibition read?
**A.** The inhibition was 38.5% (inactive).

**Q.** Which inhibition does the source give for `CC(=O)N1C(C)c2ccccc2C(C)(C)CC12CCCCC2` (centres undefined) here?
**A.** Its inhibition is 41.9% (active).

**Q.** With `CC(C)NC(=O)c1ccc(Cl)cc1Cl` as the compound, how does the inhibition read?
**A.** The inhibition was -6.27% (inactive).

**Q.** For `CCc1cccc(CC)c1NC(=S)NCc1ccc2[nH]c(C)cc2c1`, which inhibition is on record?
**A.** The inhibition was 54% (active).

**Q.** Which inhibition does the source give for `O=C(Nc1ccc2oc(-c3ccc4ccccc4c3)nc2c1)c1cccs1` here?
**A.** Its inhibition is 0.529% (inactive).

**Q.** For `O=C(/C=C/c1ccc(Cl)cc1Cl)c1cccnc1`, which inhibition is on record?
**A.** Its inhibition is 8.99% (inactive).

**Q.** With `O=C(CN1CCN(S(=O)(=O)c2ccc3ccccc3c2)CC1)NC(=O)NC1CCCCC1` as the compound, how does the inhibition read?
**A.** The inhibition was 44.2% (active).

**Q.** With `O=C(c1ccc(-n2cnnn2)cc1)N1CCN(C(c2ccccc2)c2ccccc2)CC1` as the compound, how does the inhibition read?
**A.** Its inhibition is 2.74% (inactive).

**Q.** Which inhibition does the source give for `Cc1ccc(-c2ccnc3nc(Sc4ncc(C(F)(F)F)cc4Cl)nn23)cc1` here?
**A.** The inhibition was 42.2% (active).

**Q.** Which inhibition does the source give for `O=C(Nc1ccc(Cl)c(Cl)c1)N1CC=C(c2ccccc2)CC1` here?
**A.** Its inhibition is 48.1% (active).

**Q.** Which inhibition does the source give for `Cc1cc(C(C)(C)C)cc(C)c1N` here?
**A.** The inhibition was -4.47% (inactive).

**Q.** Which inhibition does the source give for `COc1ccccc1Oc1ccc(N2CC(C(=O)OCC(=O)c3ccc(F)cc3)CC2=O)cc1` (centres undefined) here?
**A.** The inhibition was 19.9% (inactive).

**Q.** Which inhibition does the source give for `O=C(NC(=S)Nc1cccc2c(O)cccc12)c1cccc(Br)c1` here?
**A.** The inhibition was 20.4% (inactive).

**Q.** For `C=C1C2C[C@H](O)C(C)(C)[C@@]2(O)[C@H](O)C[C@]23C[C@@](C)(O)[C@H](CC[C@H]12)[C@H]3O` (some centres undefined), which inhibition is on record?
**A.** The inhibition was -10.5% (inactive).

**Q.** With `Cc1ccc(NC(=O)CN(C)C(=O)Cn2nnc(-c3ccccc3)n2)cc1` as the compound, how does the inhibition read?
**A.** The inhibition was 0.534% (inactive).

**Q.** For `CCOC(=O)CCCNC(=O)COC(=O)c1cc(Br)c(Br)s1`, which inhibition is on record?
**A.** Its inhibition is 10.3% (inactive).
